Assay results: ChEMBL document CHEMBL2218924, “A broad activity screen in support of a chemogenomic map for kinase signalling research and drug discovery” (Biochem J, 2013); call rule not given here

Assays:
[1] = target: Protein kinase C eta type (Homo sapiens) (UniProt P24723); conditions: at 1 µM
[2] = target: Protein kinase C eta type (Homo sapiens) (UniProt P24723); conditions: at 10 µM
[3] = target: Protein kinase C theta type (Homo sapiens) (UniProt Q04759); conditions: at 1 µM
[4] = target: Protein kinase C theta type (Homo sapiens) (UniProt Q04759); conditions: at 10 µM
[5] = target: T1, Protein kinase C iota type (Homo sapiens) (UniProt P41743); conditions: at 1 µM
T1 sequence (whole entry): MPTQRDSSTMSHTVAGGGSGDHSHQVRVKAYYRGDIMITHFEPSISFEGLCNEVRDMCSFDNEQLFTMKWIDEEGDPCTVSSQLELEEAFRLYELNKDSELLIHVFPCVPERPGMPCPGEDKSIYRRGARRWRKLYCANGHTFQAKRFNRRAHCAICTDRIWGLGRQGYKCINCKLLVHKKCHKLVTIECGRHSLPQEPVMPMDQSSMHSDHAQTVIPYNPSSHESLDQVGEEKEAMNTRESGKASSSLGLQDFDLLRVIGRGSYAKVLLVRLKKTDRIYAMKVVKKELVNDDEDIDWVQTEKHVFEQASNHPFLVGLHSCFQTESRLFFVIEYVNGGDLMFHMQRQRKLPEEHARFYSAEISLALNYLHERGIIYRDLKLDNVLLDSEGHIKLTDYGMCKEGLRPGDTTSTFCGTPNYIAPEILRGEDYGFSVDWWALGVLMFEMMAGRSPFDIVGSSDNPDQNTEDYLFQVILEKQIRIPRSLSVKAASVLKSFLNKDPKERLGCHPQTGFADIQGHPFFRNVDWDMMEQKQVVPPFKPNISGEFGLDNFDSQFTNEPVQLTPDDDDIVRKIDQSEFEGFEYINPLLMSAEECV

[6] = target: T1, Protein kinase C iota type (Homo sapiens); conditions: at 10 µM
[7] = target: T2, Serine/threonine-protein kinase D1 (Homo sapiens) (UniProt Q15139); conditions: at 1 µM
T2 sequence (whole entry): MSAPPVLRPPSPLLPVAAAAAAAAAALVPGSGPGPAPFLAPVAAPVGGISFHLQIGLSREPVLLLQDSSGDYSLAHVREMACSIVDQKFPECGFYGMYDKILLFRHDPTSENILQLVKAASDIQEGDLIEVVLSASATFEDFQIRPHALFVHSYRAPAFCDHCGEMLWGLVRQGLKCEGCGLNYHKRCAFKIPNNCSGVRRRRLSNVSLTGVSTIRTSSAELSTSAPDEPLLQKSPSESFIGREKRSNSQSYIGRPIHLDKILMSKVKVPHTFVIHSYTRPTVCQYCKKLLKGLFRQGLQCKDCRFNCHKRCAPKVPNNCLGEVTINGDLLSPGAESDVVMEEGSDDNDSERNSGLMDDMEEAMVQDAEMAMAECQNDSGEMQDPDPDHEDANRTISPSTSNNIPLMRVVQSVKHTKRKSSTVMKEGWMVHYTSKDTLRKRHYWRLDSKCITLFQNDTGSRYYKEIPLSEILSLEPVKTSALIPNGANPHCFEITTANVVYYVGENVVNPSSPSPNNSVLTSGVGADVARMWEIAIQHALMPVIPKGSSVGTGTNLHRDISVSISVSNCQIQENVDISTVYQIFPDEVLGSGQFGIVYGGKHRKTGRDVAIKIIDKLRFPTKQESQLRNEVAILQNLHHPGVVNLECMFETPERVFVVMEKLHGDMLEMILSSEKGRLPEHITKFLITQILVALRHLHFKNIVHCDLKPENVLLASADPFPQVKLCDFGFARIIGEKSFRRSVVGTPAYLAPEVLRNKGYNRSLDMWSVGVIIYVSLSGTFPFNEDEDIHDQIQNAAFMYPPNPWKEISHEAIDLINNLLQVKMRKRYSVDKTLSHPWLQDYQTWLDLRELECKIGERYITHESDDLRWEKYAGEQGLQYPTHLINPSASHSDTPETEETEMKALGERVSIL

[8] = target: T2, Serine/threonine-protein kinase D1 (Homo sapiens); conditions: at 10 µM
[9] = target: T3, Serine/threonine-protein kinase D2 (Homo sapiens) (UniProt Q9BZL6); conditions: at 1 µM
T3 sequence (whole entry): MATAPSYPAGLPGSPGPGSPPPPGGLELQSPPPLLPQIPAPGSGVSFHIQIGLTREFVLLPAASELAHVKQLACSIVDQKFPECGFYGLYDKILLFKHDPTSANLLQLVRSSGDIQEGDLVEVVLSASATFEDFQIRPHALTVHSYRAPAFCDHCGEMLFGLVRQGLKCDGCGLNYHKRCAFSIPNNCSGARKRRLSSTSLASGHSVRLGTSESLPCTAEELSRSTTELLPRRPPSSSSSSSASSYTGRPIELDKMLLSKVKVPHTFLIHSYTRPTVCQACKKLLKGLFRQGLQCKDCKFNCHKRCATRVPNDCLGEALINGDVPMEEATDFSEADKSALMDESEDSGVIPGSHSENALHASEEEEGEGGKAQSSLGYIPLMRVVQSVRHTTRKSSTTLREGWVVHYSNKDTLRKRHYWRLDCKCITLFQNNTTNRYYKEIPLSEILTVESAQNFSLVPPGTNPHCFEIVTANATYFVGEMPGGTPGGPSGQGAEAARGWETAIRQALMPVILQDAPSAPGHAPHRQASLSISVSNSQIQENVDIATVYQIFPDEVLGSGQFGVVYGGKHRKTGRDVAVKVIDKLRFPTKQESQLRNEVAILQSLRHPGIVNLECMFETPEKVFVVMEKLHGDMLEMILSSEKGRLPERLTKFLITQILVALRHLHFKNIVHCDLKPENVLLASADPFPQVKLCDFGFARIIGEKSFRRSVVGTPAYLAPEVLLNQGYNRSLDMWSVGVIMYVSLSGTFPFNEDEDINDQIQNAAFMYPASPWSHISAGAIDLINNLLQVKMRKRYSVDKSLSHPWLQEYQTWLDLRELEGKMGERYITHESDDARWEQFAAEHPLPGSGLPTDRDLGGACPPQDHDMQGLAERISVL

[10] = target: T3, Serine/threonine-protein kinase D2 (Homo sapiens); conditions: at 10 µM

Chain of Protein kinase C theta type (Homo sapiens) (Q04759 whole entry, looked up): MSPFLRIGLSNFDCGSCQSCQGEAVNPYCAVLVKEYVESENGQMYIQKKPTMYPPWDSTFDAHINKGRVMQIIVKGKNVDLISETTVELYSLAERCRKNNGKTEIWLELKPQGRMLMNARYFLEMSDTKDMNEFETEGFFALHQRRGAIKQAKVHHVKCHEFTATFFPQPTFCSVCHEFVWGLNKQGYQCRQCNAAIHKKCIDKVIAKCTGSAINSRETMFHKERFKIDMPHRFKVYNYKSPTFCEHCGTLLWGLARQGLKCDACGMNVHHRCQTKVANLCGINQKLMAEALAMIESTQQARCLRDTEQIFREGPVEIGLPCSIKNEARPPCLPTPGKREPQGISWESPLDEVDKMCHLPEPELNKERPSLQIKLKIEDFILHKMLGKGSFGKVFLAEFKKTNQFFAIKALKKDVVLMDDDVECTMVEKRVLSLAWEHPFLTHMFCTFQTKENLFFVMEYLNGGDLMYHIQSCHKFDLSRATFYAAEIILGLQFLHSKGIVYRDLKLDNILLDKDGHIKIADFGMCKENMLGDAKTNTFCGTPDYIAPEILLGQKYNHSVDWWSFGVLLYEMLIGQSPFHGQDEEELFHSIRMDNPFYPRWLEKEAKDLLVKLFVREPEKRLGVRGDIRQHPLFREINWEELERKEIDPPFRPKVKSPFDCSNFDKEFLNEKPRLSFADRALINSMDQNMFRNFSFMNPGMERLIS
Chain of Protein kinase C eta type (Homo sapiens) (P24723 whole entry): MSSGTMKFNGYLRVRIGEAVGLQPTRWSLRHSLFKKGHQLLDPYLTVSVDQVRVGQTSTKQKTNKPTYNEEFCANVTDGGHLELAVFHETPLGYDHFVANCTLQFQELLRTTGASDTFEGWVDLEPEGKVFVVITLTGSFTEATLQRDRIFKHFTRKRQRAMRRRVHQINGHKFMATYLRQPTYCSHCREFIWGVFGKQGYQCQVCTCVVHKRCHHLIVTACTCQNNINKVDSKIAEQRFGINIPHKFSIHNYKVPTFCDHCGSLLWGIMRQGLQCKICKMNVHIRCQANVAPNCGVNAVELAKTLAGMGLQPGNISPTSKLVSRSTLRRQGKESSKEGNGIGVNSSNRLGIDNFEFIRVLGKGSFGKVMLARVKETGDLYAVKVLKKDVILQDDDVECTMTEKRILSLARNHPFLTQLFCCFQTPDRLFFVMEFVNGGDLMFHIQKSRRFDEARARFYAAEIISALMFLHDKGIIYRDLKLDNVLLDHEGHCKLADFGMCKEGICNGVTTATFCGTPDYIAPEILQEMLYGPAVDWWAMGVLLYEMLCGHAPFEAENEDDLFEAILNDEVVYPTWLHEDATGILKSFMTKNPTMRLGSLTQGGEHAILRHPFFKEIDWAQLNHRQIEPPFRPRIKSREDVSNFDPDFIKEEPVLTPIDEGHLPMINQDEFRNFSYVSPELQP

| SMILES | residual activity [1] | residual activity [2] | residual activity [3] | residual activity [4] | residual activity [5] | residual activity [6] | residual activity [7] | residual activity [8] | residual activity [9] | residual activity [10] |
| --- | --- | --- | --- | --- | --- | --- | --- | --- | --- | --- |
| Cc1ccc(NC2=CC(=O)c3sc(C)nc3C2=O)cc1 | 83% | 86% | 88% | 87% | 106% (inactive) | 103% | 76% | 73% | 105% | 85% |
| COc1ccc(C(=O)Nc2sc3c(c2C(N)=O)CCCC3)cc1OC | 98% | 77% | 89% | 84% | 89% (inactive) | 107% | 89% | 96% | 103% | 108% |
| CC(C)n1cnc2c(NCc3ccccc3)nc(NCCCO)nc21 | 88% | 81% | 91% | 94% | 109% (inactive) | 105% | 91% | 72% | 103% | 96% |
| CC[n+]1c(/C=C/N(C)c2ccccc2)n(-c2ccccc2)c2ccc(-c3nc4ccccc4s3)cc21 | 119% | 88% | 96% | 84% | 93% (inactive) | 88% | 92% | 90% | 95% | 114% |
| COc1cc2ncnc(N3CCN(C(=O)Nc4ccc(Oc5ccccc5)cc4)CC3)c2cc1OC | 98% | 74% | 94% | 108% | 90% (inactive) | 99% | 102% | 66% | 103% | 99% |
| N#C/C(=C(\N)Sc1ccc(N)cc1)c1ccccc1C(F)(F)F | 76% | 83% | 84% | 77% | 106% (inactive) | 108% | 82% | 68% | 109% | 100% |
| COc1cc2ncnc(Nc3ccc(O)c(Br)c3)c2cc1OC | 94% | 69% | 83% | 81% | 88% (inactive) | 106% | 47% | 16% | 93% | 79% |
| O=C1NC(=O)c2cc(Nc3ccc(F)cc3)c(Nc3ccc(F)cc3)cc21 | 91% | 80% | 87% | 62% | 91% (inactive) | 106% | 94% | 72% | 101% | 89% |
| CC(C)n1cnc2/c(=N/c3cccc(Cl)c3)nc(NCCO)[nH]c21 | 87% | 75% | 69% | 35% | 110% (inactive) | 103% | 77% | 57% | 96% | 93% |
| O=c1c2ccccc2[nH]c(=S)n1CCN1CCC(=C(c2ccc(F)cc2)c2ccc(F)cc2)CC1 | 106% | 83% | 110% | 109% | 109% (inactive) | 81% | 113% | 84% | 100% |  |
| Cc1cncc2cccc(S(=O)(=O)N3CCCN(C(=O)CN)C[C@H]3C)c12 | 27% | 4% | 21% | 3% | 82% (inactive) | 75% | 83% | 71% |  |  |
| c1ccc(-c2n[nH]cc2-c2ccnc3ccccc23)nc1 | 92% | 77% | 97% | 86% | 81% (inactive) | 91% | 65% | 22% | 101% | 66% |
| O=c1cc(-c2cccc3c2Sc2ccccc2S3)oc(N2CCOCC2)c1 | 107% | 101% | 97% | 91% | 117% (inactive) | 102% | 86% | 80% | 106% | 103% |
| O=C(O)c1ccc2c3c1cccc3c(=O)n1c3ccccc3nc21 | 76% | 84% | 109% | 107% | 105% (inactive) | 92% | 110% | 57% | 101% | 84% |
| Cc1nc2cc3nc(-c4cccs4)cnc3cc2n1C | 107% | 111% | 110% | 110% | 97% (inactive) | 99% | 94% | 95% | 96% | 105% |
| COc1cccc(-c2cc(=O)c3ccccc3o2)c1N | 101% | 94% | 92% | 97% | 114% (inactive) | 108% | 85% | 95% | 110% | 97% |

| SMILES | residual activity [1] | residual activity [2] | residual activity [3] | residual activity [4] | residual activity [5] | residual activity [6] | residual activity [7] | residual activity [8] | residual activity [9] | residual activity [10] |
| --- | --- | --- | --- | --- | --- | --- | --- | --- | --- | --- |
| Oc1c2ccccc2c2c3c(cccc13)N=N2 | 86% | 82% | 90% | 76% | 117% (inactive) | 107% | 32% | -1% | 92% | 36% |
| COc1ccc(CNc2nc(N(CCO)CCO)nc3c2ncn3C(C)C)cc1 | 83% | 83% | 4% | 5% | 112% (inactive) | 108% | 91% | 71% | 101% | 93% |
| O=[N+]([O-])c1ccc(-c2nc(-c3ccc(F)cc3)c(-c3ccncc3)[nH]2)cc1 | 95% | 68% | 91% | 68% | 110% (inactive) | 109% | 64% | 52% | 100% | 94% |
| CC#CC(=O)Nc1cc2c(Nc3ccc(F)c(Cl)c3)ncnc2cn1 | 90% | 84% | 96% | 96% | 87% (inactive) | 106% | 89% | 84% | 105% | 114% |
| CCC(=O)Nc1ccc2ncnc(Nc3cccc(Br)c3)c2c1 | 85% | 82% | 96% | 95% | 100% (inactive) | 101% | 85% | 82% | 105% | 112% |
| Nc1n[nH]c2nnc(-c3c(-c4ccccc4)nn4ccccc34)cc12 | 56% | 19% | 47% | 16% | 115% (inactive) | 100% | 56% | 12% | 96% | 49% |
| O=C1Nc2cc(Br)ccc2/C1=C1/Nc2ccccc2/C1=N\O | 76% | 74% | 87% | 75% | 110% (inactive) | 112% | 90% | 100% | 101% | 95% |
| Oc1ccc(Nc2nc(-c3ccc(Cl)cc3)cs2)cc1 | 78% | 79% | 100% | 114% | 109% (inactive) | 103% | 94% | 100% | 106% | 93% |
| NC(=O)c1ccc2[nH]c(-c3ccc(Oc4ccc(Cl)cc4)cc3)nc2c1 | 86% | 80% | 85% | 105% | 107% (inactive) | 96% | 109% | 79% | 99% | 84% |
| CNc1cc2c(Nc3cccc(Br)c3)ncnc2cn1 | 80% | 90% | 100% | 94% | 94% (inactive) | 102% | 86% | 49% | 104% | 98% |
| O=C1c2ccccc2-[n+]2ccc3c([nH]c4ccccc43)c21 | 72% | 80% | 93% | 99% | 100% (inactive) | 105% | 83% | 71% | 101% | 100% |
| CO[C@H]1[C@@H](OC)C[C@H](C)[C@@H](OC)C2=CC(=O)C=C(NC(=O)/C(C)=C/C=C/[C@H](OC)[C@@H](OC(N)=O)/C(C)=C/[C@@H]1C)C2=O | 118% | 83% | 100% | 98% | 92% (inactive) | 71% | 119% | 102% | 102% | 110% |
| O=C(Nc1cccc(Nc2nccc(Nc3cccc(C(F)(F)F)c3)n2)c1)C1CC1 | 107% | 84% | 102% | 82% | 84% (inactive) | 77% | 101% | 125% | 99% | 96% |
| Nc1ccc2ncnc(NCCc3ccc(Oc4ccccc4)cc3)c2c1 | 102% | 90% | 108% | 105% | 113% (inactive) | 111% | 91% | 82% | 107% | 102% |
| CCN(CC)CCCCN1c2ccccc2Oc2ccc(Cl)cc21 | 118% | 98% | 123% | 90% | 94% (inactive) | 89% | 92% | 95% | 97% | 109% |
| O=C1NC(=O)/C(=C/c2ccc3c(c2)OC(F)(F)O3)S1 | 120% | 89% | 109% | 100% | 90% (inactive) | 80% | 105% | 77% | 107% | 99% |
